Experimental data reported in PubChem BioAssay AID1159580 (chemical genetic matrix, 2015).
Screen size: about 5,500 compounds; about 2,000 (36%) were called active. Inconclusive results (about 18%) are left out. No stated cut-off is given here; in the data, active means normalized growth mostly below about 0.91 (no sharp cut-off); inconclusive means no clear call, values can overlap the other calls; inactive means mostly above about 0.92. Some of the results follow.

Test: chemical genetic growth profiling, strain panel (AID 1159580);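 further: tested at 20 µM; growth read once vehicle control cultures reached saturation at 30 °C; 1 = growth at the plate median or of vehicle wells; lower values mean less growth of the strain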
Details: growth OD

Measured: normalized growth

COC(=O)c1cc(OC)c(=O)c2c(OC)c(OC)ccc2c1
inactive: S. cerevisiae deletion strains, locus YBR021W, strain FUR4, active compounds read low 1.02 | S. cerevisiae deletion strains, locus YBR229C, strain ROT2, active compounds read low 1.01 | S. cerevisiae deletion strains, locus YCL029C, strain bik1, active compounds read low 0.969 | S. cerevisiae deletion strains, locus YDL035C, strain GPR1, active compounds read low 1.03 | S. cerevisiae deletion strains, locus YDL074C, strain BRE1, active compounds read low 1.08 | S. cerevisiae deletion strains, locus YDL101C, strain DUN1, active compounds read low 1.01 | S. cerevisiae deletion strains, locus YDL134C, strain PPH21, active compounds read low 1.04 | S. cerevisiae deletion strains, locus YDL185W, strain tfp1, active compounds read low 0.998 | S. cerevisiae deletion strains, locus YDL192W, strain arf1, active compounds read low 0.971 | S. cerevisiae deletion strains, locus YDR101C, strain arx1, active compounds read low 0.975 | S. cerevisiae deletion strains, locus YDR162C, strain NBP2, active compounds read low 1.01 | S. cerevisiae deletion strains, locus YDR318W, strain mcm21, active compounds read low 0.969 | S. cerevisiae deletion strains, locus YDR388W, active compounds read low 0.986 | S. cerevisiae deletion strains, locus YDR502C, strain sam2, active compounds read low 0.99 | S. cerevisiae deletion strains, locus YER110C, active compounds read low 1.01 | S. cerevisiae deletion strains, locus YER155C, strain BEM2, active compounds read low 1.01 | S. cerevisiae deletion strains, locus YER167W, strain BCK2, active compounds read low 1 | S. cerevisiae deletion strains, locus YGL078C, strain dbp3, active compounds read low 0.995 | S. cerevisiae deletion strains, locus YGL086W, strain mad1, active compounds read low 0.984 | S. cerevisiae deletion strains, locus YGL248W, strain PDE1, active compounds read low 1.02 | S. cerevisiae deletion strains, locus YGR078C, strain PAC10, active compounds read low 1.01 | S. cerevisiae deletion strains, locus YGR135W, strain pre9, active compounds read low 0.985 | S. cerevisiae deletion strains, locus YGR229C, strain SMI1, active compounds read low 1.06 | S. cerevisiae deletion strains, locus YHR079C, strain IRE1 (second series), active compounds read low 1 | S. cerevisiae deletion strains, locus YHR094C, strain hxt1, active compounds read low 0.972 | S. cerevisiae deletion strains, locus YHR129C, strain ARP1, active compounds read low 1.02 | S. cerevisiae deletion strains, locus YHR200W, strain rpn10, active compounds read low 0.985 | S. cerevisiae deletion strains, locus YIL066C, strain RNR3, active compounds read low 1.02 | S. cerevisiae deletion strains, locus YIL073C, strain SPO22, active compounds read low 0.951 | S. cerevisiae deletion strains, locus YIL125W, strain kgd1, active compounds read low 0.978 | S. cerevisiae deletion strains, locus YIR030C, strain dcg1, active compounds read low 0.986 | S. cerevisiae deletion strains, locus YJL095W, strain BCK1, active compounds read low 1.04 | S. cerevisiae deletion strains, locus YJL134W, strain LCB3, active compounds read low 1 | S. cerevisiae deletion strains, locus YJL168C, strain set2, active compounds read low 0.972 | S. cerevisiae deletion strains, locus YJL187C, strain SWE1 (second series), active compounds read low 1.02 | S. cerevisiae deletion strains, locus YKL009W, strain mrt4, active compounds read low 0.977 | S. cerevisiae deletion strains, locus YKL068W, active compounds read low 0.999 | S. cerevisiae deletion strains, locus YKL085W, strain MDH1 (second series), active compounds read low 0.971 | S. cerevisiae deletion strains, locus YKL085W, strain MDH1, active compounds read low 0.971 | S. cerevisiae deletion strains, locus YKR001C, strain vps1, active compounds read low 0.966 | S. cerevisiae deletion strains, locus YLR039C, strain RIC1, active compounds read low 1.03 | S. cerevisiae deletion strains, locus YLR058C, strain SHM2, active compounds read low 1.03 | S. cerevisiae deletion strains, locus YLR102C, strain apc9, active compounds read low 0.959 | S. cerevisiae deletion strains, locus YLR268W, strain sec22, active compounds read low 0.981 | S. cerevisiae deletion strains, locus YLR330W, strain CHS5, active compounds read low 1.02 | S. cerevisiae deletion strains, locus YLR371W, strain rom2, active compounds read low 0.977 | S. cerevisiae deletion strains, locus YLR418C, strain cdc73, active compounds read low 1.07 | S. cerevisiae deletion strains, locus YML016C, strain PPZ1, active compounds read low 1 | S. cerevisiae deletion strains, locus YML032C, strain rad52, active compounds read low 0.996 | S. cerevisiae deletion strains, locus YML124C, strain tub3, active compounds read low 0.967 | S. cerevisiae deletion strains, locus YMR078C, strain ctf18, active compounds read low 0.976 | S. cerevisiae deletion strains, locus YMR223W, strain ubp8, active compounds read low 1 | S. cerevisiae deletion strains, locus YMR307W, strain GAS1, active compounds read low 1.01 | S. cerevisiae deletion strains, locus YNL067W, strain RPL9B, active compounds read low 0.998 | S. cerevisiae deletion strains, locus YNL233W, strain BNI4, active compounds read low 1.03 | S. cerevisiae deletion strains, locus YNL250W, strain rad50, active compounds read low 1.05 | S. cerevisiae deletion strains, locus YNL271C, strain bni1, active compounds read low 0.981 | S. cerevisiae deletion strains, locus YNL298W, strain CLA4, active compounds read low 0.984 | S. cerevisiae deletion strains, locus YNL307C, strain MCK1, active compounds read low 0.952 | S. cerevisiae deletion strains, locus YNL322C, strain KRE1, active compounds read low 1 | S. cerevisiae deletion strains, locus YNR052C, strain pop2, active compounds read low 0.981 | S. cerevisiae deletion strains, locus YOL006C, strain TOP1, active compounds read low 1.21 | S. cerevisiae deletion strains, locus YOL012C, strain htz1 0.895 | S. cerevisiae deletion strains, locus YOL147C, strain pex11, active compounds read low 0.993 | S. cerevisiae deletion strains, locus YOR061W, strain CKA2, active compounds read low 1 | S. cerevisiae deletion strains, locus YOR069W, strain VPS5, active compounds read low 1 | S. cerevisiae deletion strains, locus YOR136W, strain idh2, active compounds read low 0.977 | S. cerevisiae deletion strains, locus YOR144C, strain elg1, active compounds read low 0.987 | S. cerevisiae deletion strains, locus YOR184W, strain ser1, active compounds read low 0.935 | S. cerevisiae deletion strains, locus YOR316C, strain cot1, active compounds read low 0.985 | S. cerevisiae deletion strains, locus YPL241C, strain CIN2, active compounds read low 1 | S. cerevisiae deletion strains, locus YPR119W, strain clb2, active compounds read low 0.969 | S. cerevisiae deletion strains, locus YPR141C, strain kar3, active compounds read low 0.982 | S. cerevisiae deletion strains, locus YPR163C, strain tif3, active compounds read low 0.977 | S. cerevisiae deletion strains, locus YPR167C, strain met16, active compounds read low 0.967 | S. cerevisiae deletion strains, strain wtn01, active compounds read low 0.994 | S. cerevisiae strains, strain wild type, active compounds read low 1.02
